The values that follow come from PubChem BioAssay (EPA / NIEHS).

Assay [1] addresses human Thyroid Receptor alpha (THRa1), THRA (gene 7067) (UniProt P10827). As to the kind of experiment: ATG_THRa1_TRANS: Attagene TRANS-FACTORIAL HepG2 Assay for human Thyroid Receptor alpha (THRa1) (AID 2283014; active means hit-call score of the fitted dose curve at least 0.9, where 1 is the maximum). The gist of the method: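 Reporter transcript induction, read by capillary electrophoresis of 6-FAM-labelled RT-PCR products, reflects activity of a transfected THRa1-Gal4 fusion in HepG2 liver cells. Cells were dosed for 24 h; activity was fitted in the positive direction against DMSO.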

Read-out in assay [2]: E-selectin (Homo sapiens) (UniProt P16581)
The assay is described as follows: BSK_3C_Eselectin: BioMAP Diversity Plus: 3C Assay for Eselectin Biomarker Activity (AID 2283015).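 On outcome: cell surface E-selectin protein quantified by ELISA 24 h after dosing.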 The settings on record: primary human endothelial cells (HUVEC); actives raise or lower the signal. The method in brief: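 ELISA read-out of E-selectin on endothelial monolayers after 24 h chemical treatment. Human umbilical vein primary cells served as the system, with DMSO defining baseline activity for bidirectional fitting.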

Read-out in assay [3]: Interleukin-1 alpha (IL1a), IL1A (gene 3552)
The assay is described as follows: BSK_BE3C_IL1a: BioMAP Diversity Plus: BE3C Assay for Interleukin-1 alpha (IL1a) Biomarker Activity (AID 2283016). The settings on record: primary human bronchial epithelial cells; actives raise or lower the signal. The gist of the method:
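Human primary bronchial epithelial cells (BE3C system) were dosed with compound and IL-1a measured by ELISA 24 h later. Activity was fitted bidirectionally against DMSO baseline; cytotoxicity was tracked in parallel cultures by SRB total-protein staining.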

Read-out in assay [4]: Monocyte Chemoattractant Protein-1 (MCP1), CCL2 (gene 6347)
As to the kind of experiment: BSK_3C_MCP1: BioMAP Diversity Plus: 3C Assay for Monocyte Chemoattractant Protein-1 (MCP1) Biomarker Activity (AID 2283017). To be noted: primary human endothelial cells (HUVEC); actives raise or lower the signal. The method in brief:
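ELISA read-out of MCP-1 from human umbilical vein endothelial cell cultures harvested 24 h post-dosing. Gain or loss of signal was fitted relative to DMSO.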

Read-out in assay [5]: Monocyte Chemoattractant Protein-1 (MCP1), CCL2 (gene 6347)
As to the kind of experiment: BSK_4H_MCP1: BioMAP Diversity Plus: 4H Assay for Monocyte Chemoattractant Protein-1 (MCP1) Biomarker Activity (AID 2283018). To be noted: primary human endothelial cells (HUVEC); actives raise or lower the signal. The gist of the method: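 Human umbilical vein endothelial cells (4H system) dosed with chemical; MCP-1 measured by ELISA 24 h after dosing. Bidirectional curve fitting against DMSO negative control as baseline; parallel SRB total-protein staining tracks overt cytotoxicity.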

Read-out in assay [6]: Human Leukocyte Antigen - DR isotype (HLADR), HLA-DRA (gene 3122)
As to the kind of experiment: BSK_3C_HLADR: BioMAP Diversity Plus: 3C Assay for Human Leukocyte Antigen - DR isotype (HLADR) Biomarker Activity (AID 2283019). The settings on record: primary human endothelial cells (HUVEC); actives raise or lower the signal. The method in brief: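 ELISA readout of surface HLA-DR on human umbilical vein endothelium, taken 24 h after chemical treatment. Gain- and loss-of-signal were both fitted relative to DMSO.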

Read-out in assay [7]: Interleukin-8 (IL8), CXCL8 (gene 3576)
As to the kind of experiment: BSK_3C_IL8: BioMAP Diversity Plus: 3C Assay for Interleukin-8 (IL8) Biomarker Activity (AID 2283020). The settings on record: primary human endothelial cells (HUVEC); actives raise or lower the signal. The method in brief: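 Primary human umbilical vein endothelial cells (3C system) were exposed to test chemical for 24 h, then IL-8 was quantified by ELISA. Responses were fitted bidirectionally against DMSO vehicle as baseline.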

Read-out in assay [8]: Monokine induced gamma interferon (MIG), CXCL9 (gene 4283)
As to the kind of experiment: BSK_3C_MIG: BioMAP Diversity Plus: 3C Assay for Monokine induced gamma interferon (MIG) Biomarker Activity (AID 2283021). The settings on record: primary human endothelial cells (HUVEC); actives raise or lower the signal. The gist of the method:
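Primary human umbilical vein endothelial cells in the 3C system were exposed to chemical for 24 h, after which MIG was quantified by ELISA. Activity was fitted bidirectionally against DMSO as negative control and baseline.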

Assay [9] has as its target human Retinoid X Receptor beta (RXRb), RXRB (gene 6257) (UniProt P28702). The assay is described as follows: ATG_RXRb_TRANS: Attagene TRANS-FACTORIAL HepG2 Assay for human Retinoid X Receptor beta (RXRb) (AID 2283013; active means hit-call score of the fitted dose curve at least 0.9, where 1 is the maximum). The method in brief:
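HepG2 cells transiently transfected with multiplexed reporter units driven by GAL4-UAS and exogenous chimeric NR-Gal4 proteins; treated 24 h. Reporter mRNA measured by RT-PCR, 6-FAM labelling and capillary electrophoresis; gain-of-signal fitted versus DMSO baseline.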

Assay [10] deals with Retinoic acid receptor RXR-alpha (Homo sapiens) (UniProt P19793). As to the kind of experiment: ATG_RXRa_TRANS: Attagene TRANS-FACTORIAL HepG2 Assay for human Retinoid X Receptor alpha (RXRa) (AID 2283012; active means hit-call score of the fitted dose curve at least 0.9, where 1 is the maximum). The gist of the method: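 HepG2 cells transiently transfected with multiplexed GAL4-UAS reporter units and chimeric NR-GAL4 fusions, dosed 24 h. Reporter mRNA measured by RT-PCR, FAM labelling, HpaI digestion and capillary electrophoresis; gain-of-signal fitted relative to DMSO baseline.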
Sequence of Retinoic acid receptor RXR-alpha (Homo sapiens) (P19793 whole entry, looked up, the tested form may be a part): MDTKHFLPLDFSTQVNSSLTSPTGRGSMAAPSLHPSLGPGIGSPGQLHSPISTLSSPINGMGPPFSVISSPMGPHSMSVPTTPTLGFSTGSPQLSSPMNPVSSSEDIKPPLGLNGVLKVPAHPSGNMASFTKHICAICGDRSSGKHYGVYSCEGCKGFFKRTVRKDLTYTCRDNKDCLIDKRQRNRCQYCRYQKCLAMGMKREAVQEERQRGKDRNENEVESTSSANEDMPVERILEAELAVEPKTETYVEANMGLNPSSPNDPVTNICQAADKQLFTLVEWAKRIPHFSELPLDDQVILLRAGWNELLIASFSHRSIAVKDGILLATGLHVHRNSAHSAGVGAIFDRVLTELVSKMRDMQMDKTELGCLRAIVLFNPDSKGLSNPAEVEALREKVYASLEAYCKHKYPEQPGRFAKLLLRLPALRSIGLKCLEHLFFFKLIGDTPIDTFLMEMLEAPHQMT

Inconclusive results are not listed. More than one record can exist for a structure, and the calls need not agree. Calls of active or inactive are those of the source. How the source made its calls, unless noted: active means hit-call score of the fitted dose curve at least 0.9, where 1 is the maximum; inactive means score below 0.9.

By AC50 is commonly meant the midpoint of the concentration-response curve, whichever way the signal moves.

Sequence of human Thyroid Receptor alpha (THRa1), THRA (gene 7067) (P10827 whole entry, looked up, the tested form may be a part): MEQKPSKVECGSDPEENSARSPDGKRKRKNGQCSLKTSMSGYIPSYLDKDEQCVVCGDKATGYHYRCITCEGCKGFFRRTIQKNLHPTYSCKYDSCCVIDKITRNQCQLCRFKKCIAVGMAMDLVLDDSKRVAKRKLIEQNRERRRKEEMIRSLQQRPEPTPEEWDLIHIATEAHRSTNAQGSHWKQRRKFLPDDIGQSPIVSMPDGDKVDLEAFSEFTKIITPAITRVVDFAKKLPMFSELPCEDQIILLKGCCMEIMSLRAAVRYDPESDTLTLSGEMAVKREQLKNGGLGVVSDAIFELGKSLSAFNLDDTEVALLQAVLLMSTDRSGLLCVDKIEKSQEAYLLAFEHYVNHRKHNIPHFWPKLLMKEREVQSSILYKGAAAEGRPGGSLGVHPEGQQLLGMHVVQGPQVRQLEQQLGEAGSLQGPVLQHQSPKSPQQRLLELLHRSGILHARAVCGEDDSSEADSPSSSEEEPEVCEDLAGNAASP
Sequence of human Retinoid X Receptor beta (RXRb), RXRB (gene 6257) (P28702 whole entry, looked up, the tested form may be a part): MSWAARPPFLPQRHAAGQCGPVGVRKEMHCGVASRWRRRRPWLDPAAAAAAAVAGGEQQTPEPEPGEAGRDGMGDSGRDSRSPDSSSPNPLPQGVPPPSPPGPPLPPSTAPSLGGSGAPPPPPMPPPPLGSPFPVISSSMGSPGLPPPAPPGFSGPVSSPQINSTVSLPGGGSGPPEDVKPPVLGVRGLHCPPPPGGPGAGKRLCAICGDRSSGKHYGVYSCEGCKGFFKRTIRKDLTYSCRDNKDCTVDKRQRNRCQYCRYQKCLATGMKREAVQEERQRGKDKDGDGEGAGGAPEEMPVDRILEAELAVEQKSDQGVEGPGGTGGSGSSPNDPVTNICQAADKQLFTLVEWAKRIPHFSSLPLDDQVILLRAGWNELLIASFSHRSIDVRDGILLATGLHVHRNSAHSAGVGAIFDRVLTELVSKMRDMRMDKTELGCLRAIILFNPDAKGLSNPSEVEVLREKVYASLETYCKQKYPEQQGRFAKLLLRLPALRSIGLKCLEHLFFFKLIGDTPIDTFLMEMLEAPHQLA
Sequence of E-selectin (Homo sapiens) (P16581 whole entry, looked up): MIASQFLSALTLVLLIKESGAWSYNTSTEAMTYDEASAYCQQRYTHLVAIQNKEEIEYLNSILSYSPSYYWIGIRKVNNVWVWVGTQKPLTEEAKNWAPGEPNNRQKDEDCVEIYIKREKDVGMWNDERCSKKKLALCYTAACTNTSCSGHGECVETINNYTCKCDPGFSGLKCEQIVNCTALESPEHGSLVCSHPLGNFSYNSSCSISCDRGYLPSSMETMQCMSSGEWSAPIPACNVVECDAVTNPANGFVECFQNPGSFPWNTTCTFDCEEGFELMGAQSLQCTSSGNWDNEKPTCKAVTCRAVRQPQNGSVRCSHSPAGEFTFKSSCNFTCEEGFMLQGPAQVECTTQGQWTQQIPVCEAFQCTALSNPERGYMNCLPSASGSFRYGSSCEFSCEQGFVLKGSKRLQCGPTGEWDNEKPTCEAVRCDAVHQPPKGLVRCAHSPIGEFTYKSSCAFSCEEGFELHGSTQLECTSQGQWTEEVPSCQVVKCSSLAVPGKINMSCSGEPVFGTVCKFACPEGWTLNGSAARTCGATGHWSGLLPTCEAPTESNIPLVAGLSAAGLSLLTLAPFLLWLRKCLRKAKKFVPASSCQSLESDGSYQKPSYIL

For the compound `COC(=O)c1cccc(C)c1S(=O)(=O)NC(=O)Nc1nc(OCC(F)(F)F)nc(N(C)C)n1`, the outcome in [1], in assay [2], in [3], in [4], in assay [5] and in assay [6] was inactive. Moreover, the result in assay [7] and in assay [8] was inactive.
For `CCCCCOC(=O)COc1cc(N2C(=O)C3=C(CCCC3)C2=O)c(F)cc1Cl`, the call in assay [9], in assay [2], in assay [3], in [4], in assay [5] and in assay [7] was inactive. In addition, the AC50 in assay [6] is 19.2 µM (active).
As to `COC(=O)c1c(Cl)nn(C)c1S(=O)(=O)NC(=O)Nc1nc(OC)cc(OC)n1`, the call in assay [1], in assay [2], in assay [3], in assay [5], in [6] and in [7] was inactive.
With `Cc1nn(C)c(Oc2ccccc2)c1C=NOCc1ccc(C(=O)OC(C)(C)C)cc1`, the AC50 in assay [1] was 0.109 µM (active); in [2] it was 20 µM (active); in [4], 14.4 µM (active); in assay [5], 6.16 µM (active); in assay [6], 3.97 µM (active); in [7] it was 9.81 µM (active). In addition, the outcome in [3] and in assay [8] was inactive.
As for `CCSC(=O)N(CC(C)C)CC(C)C`, the result in [10], in assay [2], in [3], in assay [4], in assay [5] and in assay [6] was inactive. Also, the result in assay [7] was inactive.
On to `CC1(C)C(C=C(Cl)Cl)C1C(=O)OCc1cccc(Oc2ccccc2)c1` (stereo not drawn), for which the call in assay [9], in assay [1], in assay [2], in assay [3], in assay [5] and in [7] was inactive. Also, the AC50 in assay [6] is 5.44 µM (active).
As to `CC(=O)S[C@@H]1CC2=CC(=O)CC[C@]2(C)[C@H]2CC[C@@]3(C)[C@@H](CC[C@@]34CCC(=O)O4)[C@H]12`, the compound was classed as inactive in assay [1] and in [3]. The AC50 in [2] was 20 µM (active); in assay [5], 20 µM (active); in assay [6], 26.3 µM (active); in assay [7] it was 18.9 µM (active).
As to `CC(C)(C)[C@@H](O)[C@@H](Cc1ccc(Cl)cc1)n1cncn1`, the outcome in assay [1], in assay [2], in assay [3], in assay [4], in assay [5] and in assay [7] was inactive. Besides, the AC50 in [6] is 7.11 µM (active).
As to `CCCCC(CC)CN1C(=O)C2C3C=CC(C3)C2C1=O` (stereo not drawn), the call in assay [9], in assay [2], in assay [3] and in assay [7] was inactive. Moreover, the AC50 in assay [5] is 19.2 µM (active); in [6] it was 30.6 µM (active).
Regarding `CCCOC(=O)NCCCN(C)C`, the result in assay [10], in assay [9], in assay [2], in [3], in assay [5] and in [6] was inactive. Besides, the result in [7] was inactive.
Turning to `c1ccc(Nc2ccccc2)cc1`, the compound was classed as inactive in [9], in assay [2], in assay [3], in [5], in assay [7] and in assay [8]. For the same compound, the AC50 in [6] is 13.5 µM (active).
For `S=C(S)NCCNC(=S)S.[Mn+2].[S-]C([S-])=NCCN=C([S-])[S-].[Zn+2]`, the call in assay [1], in assay [2], in assay [3], in assay [5], in assay [6] and in assay [7] was inactive. Further, the AC50 in [6] is 13.3 µM (active) [middle of 4 runs].
`Oc1ccc(C(c2ccc(O)cc2)C(Cl)(Cl)Cl)cc1`: the call in [9] and in [1] was inactive. The AC50 in [2] was 27.3 µM (active); in assay [3], 31.5 µM (active); in assay [5] it was 14.6 µM (active); in assay [6], 33.5 µM (active); in assay [7], 15.5 µM (active).
Take `CCOC(=O)NCCOc1ccc(Oc2ccccc2)cc1`: the compound was called inactive in assay [10], in [1] and in [3]. Besides, the AC50 in assay [2] is 21.3 µM (active); in [5], 18.7 µM (active); in assay [6], 25.5 µM (active); in assay [7], 15 µM (active).
For `O=C(c1ccccc1)C1CCCCC1`, the compound was called inactive in assay [1], in [2], in assay [3], in assay [4], in assay [5] and in [6]. Also, the outcome in assay [7] and in assay [8] was inactive.
As to `S=C([S-])NCCNC(=S)[S-].[Mn+2]`, the call in [1], in assay [2], in [3], in assay [5] and in [7] was inactive. The AC50 in assay [6] is 29.7 µM (active).
Take `CCC(O)=C1C(=O)CC(C(=O)O)CC1=O` (stereo not drawn): the compound was called inactive in assay [9], in assay [1], in [2], in assay [3], in [5] and in [6]. Further, the outcome in [7] was inactive.
As to `CCC(C)OC(=O)N1CCCCC1CCO` (stereo not drawn), the outcome in assay [1], in assay [2], in assay [3], in [5], in [6] and in assay [7] was inactive. Besides, the result in assay [8] was inactive. In addition, in assay [3], the AC50 is 0.981 µM (active).
Consider `c1ccc2[nH]c(-c3cscn3)nc2c1`, for which the compound was called inactive in assay [10], in assay [2], in assay [3], in [5], in [6] and in [7].
For the compound `CCCN(CCC)C(=O)SCC`, the compound was called inactive in [1], in [2], in [3], in [5], in assay [6] and in assay [7].
For `CCCCC(CC)COC(=O)c1ccccc1C(=O)O` (stereo not drawn), the result in assay [1], in assay [2], in assay [3], in [4], in assay [5] and in [6] was inactive. Moreover, the result in assay [7] and in assay [8] was inactive.
As for `O=C(Nc1ccc([N+](=O)[O-])cc1Cl)c1cc(Cl)ccc1O`, the result in [1], in assay [2], in assay [4] and in assay [7] was inactive. Further, the AC50 was 0.148 µM (active) in assay [3] and 0.169 µM (active) in assay [6].
`CCNc1nc(N)nc(Cl)n1`: the compound was called inactive in [1], in assay [2], in assay [3], in [4], in assay [5] and in assay [6]. For the same compound, the outcome in assay [7] was inactive.
Regarding `CCOC(=O)COc1cc(-n2ncc(C(F)(F)F)c(C)c2=O)c(F)cc1Cl`, the call in assay [1], in assay [2], in [3], in assay [4], in assay [5] and in [6] was inactive. The result in [7] and in assay [8] was inactive.
`CN(C)C(=O)Nc1ccc(Cl)c(Cl)c1`: the result in assay [1], in [2], in assay [3], in assay [4], in assay [5] and in [6] was inactive. Moreover, the outcome in [7] and in assay [8] was inactive.
Take `COC(=O)CSc1cc(N=c2sc(=O)n3n2CCCC3)c(F)cc1Cl`: the compound was called inactive in assay [10], in assay [1], in [2], in assay [3], in assay [4] and in assay [5]. Further, the result in assay [6] and in assay [7] was inactive.
As for `COC(=O)c1ccc(CNS(C)(=O)=O)cc1S(=O)(=O)NC(=O)Nc1nc(OC)cc(OC)n1`, the compound was classed as inactive in assay [1], in assay [2], in assay [3], in assay [4], in assay [5] and in assay [6]. Further, the outcome in [7] and in [8] was inactive.
Take `OB(O)O`: the compound was classed as inactive in [10], in assay [2], in assay [3], in assay [4], in [5] and in assay [6]. Moreover, the outcome in assay [7] was inactive.
